Tgondii IFNg: T. gondii growth inhibition with IFN-gamma, primary screen, cell-based | activity change, negative = inhibition, % (no concentration beside the values) | AID 1259416, 2018 | hit rate 3.8% among 69,000 | Toxoplasma gondii growth in IFN-gamma-treated host cells; active compounds read low; in the data active means activity change below about -70%, passing the limit was not always enough;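 further: host cells are HeLa cells infected with Toxoplasma gondii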
An asterisk follows results filed as active; i = inactive; ! = not active in a repeat. Shown is part of a subset that was picked to be rich in hits.

SMILES | Tgondii IFNg
O=C(COc1ccc(F)cc1)OCCN1CCOCC1 | 13.1
CNc1nc(C2CCCCN2Cc2ccccc2C)nc2c1CCN(C(C)=O)C2 (stereo not given) | -8.7
Clc1cc2c(c(CSc3ccccc3C3=NCCCN3)c1)OCOC2 | 37.8
Cc1ncncc1C(=O)NCCc1nc(-c2ccccc2)cs1 | 12.3
N#Cc1ccc(N2CCC3(CC2)CC(c2cccnc2)CO3)cc1 (stereo not given) | -67.0
CCn1c(=O)c(-c2nc(-c3cccc(Cl)c3)no2)c(O)c2ccccc21 | 38.7
COc1cc(C(=O)N(C)CCOc2ccccc2OC)c2ccccc2n1 | -93.2*
Cc1cc(Nc2ccc(Br)cc2)nc(-c2ccccc2O)n1 | -84.9*
CN1CCN(CCCCN2C(=O)CN(/N=C/c3ccc(-c4ccc(Cl)cc4)o3)C2=O)CC1 | -7.3
Cn1cc(C(=O)c2cnn(-c3ccc(OC(F)(F)F)cc3)c2N)c2ccccc21 | 9.4
COc1cc(C(F)(F)F)nc2ccc(C#CCOC(=O)Nc3cccc(Cl)c3)cc12 | -108.7*
Cc1oc(-c2ccccc2Cl)nc1CN1C(=O)C(O)(c2ccccc2)c2ccccc21 (stereo not given) | -96.4*
CN(Cc1ccccc1N1CCOCC1)C(=O)CN1CCC(c2ccccc2)CC1 | -12.0
Cc1ccccc1C1CCCN1C(=O)Cn1nc(C(F)(F)F)cc1C (stereo not given) | 164.6
Cc1cccn2cc(C(=O)Nc3cnn(CC(=O)NCCc4ccccc4F)c3)nc12 | 14.4
Cc1oc(-c2ccc(C(=O)N3CCN(c4ccccc4)CC3)cc2)nc1CN1CCC(C)CC1 | -22.6
COc1ccc(-c2ccc(C(=O)NCc3nnc4n3CCCC4)o2)cc1 | 7.5
COc1cccc2c1C(=O)c1c(O)c3c(c(O)c1C2=O)C[C@@](O)(C(=O)CO)C[C@@H]3O[C@H]1C[C@H](N)[C@@H](O)[C@H](C)O1 | -83.9*
CCOCCCNC(c1ccccc1)c1ccncc1 (stereo not given) | 3.2
CCc1nc(C)c(C(=O)N(C)Cc2snnc2C)o1 | -27.1
CC(=O)N1C(C(=O)O)Cc2c([nH]c3ccccc23)C1C (stereo not given) | 123.9
COc1cc(C[C@H]2C(=O)OC[C@@H]2Cc2ccc(OC)c(OC)c2)ccc1O | -26.5
CCOC(=O)c1cnc(N2CCOCC2)nc1N | 184.7
Cc1ccc(-c2nc(CN3CCN(C(=O)NCCc4ccccc4)CC3)c(C)o2)cc1 | 1.0
N#Cc1ccc(-c2ccc(C3[C@@H]4CN(C(=O)C5CCCCC5)C[C@H]3N4)cc2)cc1 (stereo not given in full) | -45.9
SMILES | Tgondii IFNg
CCN1CCNC(=O)C12CCN(C(=O)Cc1ccsc1)CC2 | -3.5
CS(=O)c1ccc(-c2nc(-c3ccc(F)cc3)c(-c3ccncc3)[nH]2)cc1 (stereo not given) | -90.1*
Cc1ccc(C#Cc2ccc(C#Cc3ccc(C)cc3)s2)cc1 | 22.2
CN1c2ccc(Cl)cc2C(=O)NC12CCN(C(=O)NCCc1ccccc1)CC2 | -15.3
COc1cc(CN2CCC(Oc3cnccn3)CC2)ccc1N1CCCC1 | 13.8
COc1ccccc1CNc1nc(-c2ccc(Cl)cc2)nc2ccccc12 | -50.3
OC1(C(F)(F)F)CC(c2cc3ccccc3o2)=NN1 (stereo not given) | -28.0
CCC(NC(=O)c1cnc2scc(C)n2c1=O)c1ccc(OC)cc1 (stereo not given) | -11.4
CC1(C(=O)O)CC(N2CCOCC2)CCN1C(=O)c1cccnc1 (stereo not given) | -11.0
Cc1occc1C(=O)N1CCOCC2(CCN(Cc3nccn3C)C2)C1 (stereo not given) | -77.7*
Cc1nc(-c2ccc(F)cc2)nc2c1CCN(c1ncc(F)cn1)CC2 | -13.3
Cc1oc2c(c1C(=O)Nc1cccc(OCCN3CCOCC3)c1)CCCC2 | 39.9
Cc1ccc(C(=O)C(C)OC(=O)c2cc(C)nc3ccccc23)cc1 (stereo not given) | -3.9
CCc1nc(Nc2ccc3c(c2)OCO3)c2nnn(Cc3ccccc3Cl)c2n1 | -98.8*
Cc1nn(C)c(Cl)c1-c1c(-c2ccccc2)ncn1CCc1cnc[nH]1 | -29.8
CC(C)n1nc(Cn2cccn2)c2c1CN(C)C2 | -13.6
C/C=C/c1ccc(C2[C@@H]3CN(C(=O)Nc4ccc(C(F)(F)F)cc4)C[C@H]2N3)cc1 (stereo not given in full) | -79.5*!
O=C(Cc1ccccc1)Nc1ccc(Cl)cc1 | -60.1
CC(=O)Nc1ccc(-c2csc(N(C)c3ccc(O)cc3)n2)cc1 | 53.3
CS(=O)(=O)N1CCc2ccc(C(=O)NCCN3CCC(N4CCCCC4)CC3)cc21 | 20.5
O=C(Cn1ncc2c(N3CCN(c4ccccc4)CC3)ncnc21)Nc1cccc(Cl)c1 | 31.2
O=C(c1ccc(-c2ccsc2)nc1)N1CCC(Oc2cccnc2)CC1 | -46.9
Cc1noc(C)c1S(=O)(=O)NCC(c1cccnc1)c1cn(C)c2ccccc12 (stereo not given) | -0.7
c1ccc(Cc2nc(C3CCCN(Cc4ccco4)C3)n[nH]2)cc1 (stereo not given) | -3.9
COc1ccc(CNC(=O)c2nc(N3CCOCC3)c3ccccc3n2)cc1 | -4.2
SMILES | Tgondii IFNg
C[C@H](CO)N1C[C@H](C)[C@@H](CN(C)C(=O)Cc2cccnc2)Oc2cc(C#Cc3ccccc3F)ccc2S1(=O)=O | -107.7*
CC(=O)N1CCc2c([nH]c3ccccc23)C12C(=O)N(C)c1ccc(Br)cc12 (stereo not given) | i
COc1ccc(CNC(=O)c2nc(Nc3ccccc3)c3ccccc3n2)c(OC)c1 | -54.1
Cc1nn(C)c(Cl)c1CN1CCC(c2ccnc(-c3ccncc3)c2)C1 (stereo not given) | -5.9
Cc1ccc(-c2coc(-c3ccc(NC(=O)Nc4ccc(F)cc4F)cc3)n2)c(C)c1 | 3.1
CC1=C(C(=O)NCCCN2CCCCC2C)C2(CCN(S(C)(=O)=O)CC2)OC1=O (stereo not given) | -7.7
COc1ccc2c(c1)NC1(CCN(CCN3C(=O)c4ccccc4C3=O)CC1)c1cccn1-2 | 155.0
CCOCc1cnc2n1CCN(Cc1c(C)noc1C)C2C (stereo not given) | 0.8
COCCC(=O)c1cc(-c2ccn(-c3ccccc3)n2)n2ccccc12 | 88.6
O=C(Cn1c(=O)cc(C(=O)N2CCCC2)c2ccccc21)Nc1ccc(F)c(Cl)c1 | 7.4
Cc1cc(C)n(Cc2nc(-c3ccc(NC(=O)c4cc(F)cc(F)c4)cc3)oc2C)n1 | -32.0
CCOC(=O)c1oc2ccc(CNC3CCCCC3)c(Cl)c2c1C | -9.2
O=C(COc1ccc(S(=O)(=O)Nc2ccc(F)cc2)cc1Cl)NCc1ccco1 | -4.3
CC(C)C1c2cccn2CCN1S(=O)(=O)c1ccc2c(c1)oc(=O)n2C (stereo not given) | 46.6
CCOc1ccc(C(=O)NCCc2sc(-c3ccc(C)cc3)nc2C)cc1 | 2.4
Cc1cc(C[C@@H]2CCC[C@H]2NCC2CCCCC2)on1 | 4.7
CCCCc1nnc(NC(=O)C2CC(=O)N(CCc3c[nH]c4ccc(C)cc34)C2)s1 (stereo not given) | -27.6
Cc1csc(-c2sc3ccccc3c2O)n1 | -27.5
O=C(Cn1ncc2c(N3CCCCCC3)ncnc21)NCc1ccc(F)cc1 | -98.6*
Cc1cc(C)n(S(=O)(=O)c2ccccc2)n1 | -2.9
Cc1cc(CN2CCN(c3c(Br)cnc4nc(-c5ccc(N6CCN(C)CC6)cc5)[nH]c34)CC2)no1 | -74.3*

Bioassay records from PubChem BioAssay.
